PTHR1 agonist – qHTS for PTHR1 Agonists: Primary Screen; Potency, µM (titrated, usually from 115 µM), most hits filed as activators; Parathyroid hormone/parathyroid hormone-related peptide receptor (Homo sapiens), Q03431; actives 0.075% (n = 410,000); HEK293 GP2 PTHR1 cells, GloSensor cAMP luminescence, 1 h; AID 743266, 2014; also: nearly all actives have a fitted effect of over 55% in size
Target sequence (Q03431 whole entry, looked up): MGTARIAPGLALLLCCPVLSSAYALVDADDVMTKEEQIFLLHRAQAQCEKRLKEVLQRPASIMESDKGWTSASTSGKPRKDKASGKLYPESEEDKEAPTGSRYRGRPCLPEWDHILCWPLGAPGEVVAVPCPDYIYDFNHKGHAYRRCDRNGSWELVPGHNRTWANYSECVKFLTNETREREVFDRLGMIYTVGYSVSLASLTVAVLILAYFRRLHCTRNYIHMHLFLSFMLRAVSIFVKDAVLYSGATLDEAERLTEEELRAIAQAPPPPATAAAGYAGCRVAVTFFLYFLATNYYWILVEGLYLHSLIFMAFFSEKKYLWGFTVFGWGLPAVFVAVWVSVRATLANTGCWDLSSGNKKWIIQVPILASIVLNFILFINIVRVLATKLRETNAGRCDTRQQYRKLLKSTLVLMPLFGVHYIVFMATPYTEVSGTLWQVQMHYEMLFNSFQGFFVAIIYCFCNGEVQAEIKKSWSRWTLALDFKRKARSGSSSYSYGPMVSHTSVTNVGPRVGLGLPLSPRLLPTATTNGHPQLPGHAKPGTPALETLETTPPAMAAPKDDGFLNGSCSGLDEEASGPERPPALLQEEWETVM
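HEK-293-derived GP2 cells expressing PTHR1 and a GloSensor cAMP reporter, 3,000/well, plated overnight, given luciferin plus IBMX (each 0.5 mM as added) for 1 h at 37 °C, then compound for 1 h at 37 °C. Luminescence was read after 15 min at room temperature.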
Abeta rescue – qHTS for compounds that reverse cellular toxicity of Amyloid beta (A-beta) peptide in yeast: Primary Screen. yeast expressing A-beta42, growth rescue, OD600, 48 h; response scale: 0% DMSO, 100% iron-clioquinol control. Potency, µM (doses to about 46.1 µM), usual class: activators. actives 0.063% (n = 410,000). AID 1347071, 2019; also: nearly all actives have a fitted effect of over 55% in size
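Growth rescue measured by 600 nm absorbance after 48 h yeast culture at 30 C with compound. Values normalized between DMSO and an equimolar ferric chloride plus clioquinol control.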
FUS suppressor – qHTS for Suppressors of FUS Proteinopathy: Primary screen using FUS-linked yeast assay. S. cerevisiae FUS-expressing, growth rescue, OD600, 24 h. Potency, µM (doses to about 76.6 µM), most hits filed as activators. actives 0.24% (n = 390,000). AID 1347120, 2019; also: nearly all actives have a fitted effect of over 55% in size
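Compound concentration series was pinned onto galactose-induced FUS-expressing yeast seeded at OD 0.005. Plates sat 24hr at 30C; absorbance at 600 nm gave growth. DMSO served as background control.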
LDHA inh – qHTS assay for inhibitors of human lactate dehydrogenase; L-lactate dehydrogenase A chain (Homo sapiens), P00338; purified LDHA, NADH/diaphorase-resazurin fluorescence; stronger effect = lower value; activity change, % (values are at about 110 or 230 µM); actives 0.15% (n = 480,000); in the data active = activity change below about -30%; inconclusive = mostly about -25% to -30%
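Resorufin fluorescence (ex540/em590), read at 0 and 20 min after diaphorase/resazurin addition, reports the NADH left after a 5 min room-temperature reaction of 2 nM human LDH5 with 0.06 mM NADH and 0.2 mM pyruvate.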
aSyn rescue – qHTS of alpha-syn Inhibitors | Yeast expressing alpha-synuclein, growth rescue, BacTiter-Glo, 24 h | Potency, µM (doses to about 46.1 µM), most hits filed as activators | actives 0.14% (n = 370,000) | AID 652106, 2013; also: nearly all actives have a fitted effect of over 65% in size
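Rescue of yeast growth: cells expressing toxic alpha-synuclein, induced in galactose at OD600 0.02, incubated with compound 24 h at 30 C. ATP luminescence quantified growth; inhibitors of toxicity appear as activators.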
TDP43 rescue – qHTS of TDP-43 Inhibitors; TDP-43 expressing yeast growth rescue, BacTiter-Glo, 24 h; actives 1.8% (n = 410,000); Potency, µM (series often up to 46.1 µM), most hits filed as activators; also: nearly all actives have a fitted effect of over 50% in size
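In this qHTS, compounds that restore growth of yeast expressing TDP-43 appear as activators. Cells (OD600=0.02, galactose medium, raffinose-pregrown) are incubated with compound 24 hr at 30 deg C and growth is quantified by BacTiter-Glo.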
Numbers stand for hits; 0 = inactive; ? = inconclusive; - = not tested or not shown; ! = not active in a repeat; [ ] = dose if it differs, or a comment. Shown are actives, neighbours in structure and some others; about 1.9% of the full set was active somewhere. Unless noted, calls follow the shape of the dose curve; as a rule, active = well fitted curve in the direction sought with a large enough effect; inconclusive = small, poorly fitted or top-dose-only effect, or another doubt; inactive = no such curve, though single readings can be large; an effect the other way counts as inactive or inconclusive.

SMILES	PTHR1 agonist	Abeta rescue	FUS suppressor	LDHA inh	aSyn rescue	TDP43 rescue
Nc1ccc2oc(CCc3ccccc3)nc2c1	0	0	0	0	0	18µM
Cc1ccc(-c2csc(Nc3ccccn3)n2)cc1	0	?	0	0	0	3.16µM
CCOC(=O)N/C(N)=N/c1nc2ccccc2s1	0	0	0	0	-	11.2µM
CC(=C1SC(=S)NC1=O)c1ccccc1	0	0	-	0	0	12.6µM
Cc1nc(SC(C)C(=O)NC2(C#N)CCCCC2)c2ccccc2n1 (stereo not given)	-	-	-	0	-	-
O=C(Nc1ccc(Cl)c(Cl)c1)Nc1nnc(-c2ccncc2)o1	-	-	-	0	-	-
CC(C)NS(=O)(=O)c1ccc(C(=O)NCc2ccc(-c3nc4ccccc4s3)o2)cc1	-	-	-	0	-	-
COc1ccc(/C=C/c2nc(N)nc(-c3ccccc3O)n2)cc1OC	0	0	-	0	0	15.8µM
CC(=O)c1c(C)[nH]c(C(=O)Cn2nnc(-c3ccc(C(C)C)cc3)n2)c1C	-	-	-	0	-	-
O[C@@H]1COC(Nc2ccc(N=Nc3ccccc3)cc2)C[C@@H]1O (stereo not given in full)	0	0	0	0	0	12.6µM
Fc1ccc(-c2noc3ncnc(N4CCCCC4)c23)cc1	0	0	0	0	-	0
NC(=S)Nc1cc2ccccc2c2ccccc12	0	0	0	0	0	22µM
CCCCC(=O)N(C)c1c(CC)nc2c(OCC(=O)c3ccc(Cl)cc3Cl)cccn12	0	0	31.6µM	0	0	0
CCC(C(=O)Nc1ccc(N(C)C)cc1)n1cnc2ccccc2c1=O (stereo not given)	-	-	-	0	-	-
FC(F)(F)c1ccccc1Cc1c(-c2cccc(Br)c2)nc2c3ccccc3ccn12	0	0	0	0	0	14.1µM
Cc1cc2oc(C(=O)NCc3ccc4c(c3)OCO4)c(C)c2cc1C	0	0	0	0	0	0
COc1ccc(Nc2oc(COc3ccc(OC)cc3)nc2C#N)cc1	0	0	0	0	0	0
Nc1cc2c(cc1C(=O)c1cccc(Br)c1)OCCO2	0	0	0	0	0	14.1µM
NCCCCN1CCCCC1	-	-	-	0	-	-
O=C1CCCN1CCCNCC(O)c1ccccc1 (stereo not given)	0	0	0	0	0	0
O=C(Nc1ccc(F)cc1F)Nc1csc2ccccc12	0	0	0	0	0	11.2µM
Cc1ccc(NC(=S)/N=C(\N)Nc2nc(C)c3ccccc3n2)cc1C	0	0	0	0	0	0
C=CCNCCOCCOc1ccccc1-c1ccccc1	0	0	0	-30.2	0	0
CC(=O)Nc1ccc(S(=O)(=O)Nc2nc3ccccc3nc2Nc2ccccc2)cc1	0	0	0	0	0	0
CCc1ccc(NC(=O)c2ccccc2SCC(=O)NCc2ccco2)cc1	-	-	-	0	-	-
SMILES	PTHR1 agonist	Abeta rescue	FUS suppressor	LDHA inh	aSyn rescue	TDP43 rescue
CCOC(=O)CNC(=O)Nc1cc(C(=O)NCc2ccc(OC)cc2)ccc1N1CCCC1	-	-	-	0	-	-
Cc1ccc(CNC(=S)NC(C)C(C)(C)C)cc1 (stereo not given)	-	-	-	0	-	-
O=C(c1ccncc1)N1CCN(C2CCC(c3ccccc3)CC2)CC1 (stereo not given)	0	0	0	-32	0	0
COC(=O)c1[nH]c(C)c(/C(O)=C2\C(=O)C(=O)N(CCCn3ccnc3)C2c2cccc(OC)c2)c1C (stereo not given)	-	-	-	-40	-	-
CCOC(=O)N1CCN(C(=O)c2nn(C)c3c2CSc2ccccc2-3)CC1	0	0	0	0	0	35µM
CCCn1nc(C(=O)NCC2COc3ccccc3O2)c2ccccc2c1=O (stereo not given)	0	0	0	0	0[1.84 µM]	22.4µM
CC1CCN(c2nc3ccc(C(=O)O)cc3s2)CC1	0	0	-	0	0	3.98µM
O=C(c1ccc(S(=O)(=O)Cc2cc(F)ccc2F)c([N+](=O)[O-])c1)N1CCOCC1	0	0	0	0	0	20µM
